Design in all cases: scale not given: direction of the effect not stated beside the values
The target in test [1] is Protein translocase subunit SecA (Escherichia coli (strain K12)) (UniProt P10408). Nature of the test: Assay to Identify E. coli SecA ATPase Inhibitors. It is filed as functional. The note with it: 30 µM.
Test [2] concerns the target T1, Ubiquitin-activating enzyme e1, putative (Leishmania donovani (strain BPK282A1)) (UniProt E9BSI1).
T1 sequence (whole entry): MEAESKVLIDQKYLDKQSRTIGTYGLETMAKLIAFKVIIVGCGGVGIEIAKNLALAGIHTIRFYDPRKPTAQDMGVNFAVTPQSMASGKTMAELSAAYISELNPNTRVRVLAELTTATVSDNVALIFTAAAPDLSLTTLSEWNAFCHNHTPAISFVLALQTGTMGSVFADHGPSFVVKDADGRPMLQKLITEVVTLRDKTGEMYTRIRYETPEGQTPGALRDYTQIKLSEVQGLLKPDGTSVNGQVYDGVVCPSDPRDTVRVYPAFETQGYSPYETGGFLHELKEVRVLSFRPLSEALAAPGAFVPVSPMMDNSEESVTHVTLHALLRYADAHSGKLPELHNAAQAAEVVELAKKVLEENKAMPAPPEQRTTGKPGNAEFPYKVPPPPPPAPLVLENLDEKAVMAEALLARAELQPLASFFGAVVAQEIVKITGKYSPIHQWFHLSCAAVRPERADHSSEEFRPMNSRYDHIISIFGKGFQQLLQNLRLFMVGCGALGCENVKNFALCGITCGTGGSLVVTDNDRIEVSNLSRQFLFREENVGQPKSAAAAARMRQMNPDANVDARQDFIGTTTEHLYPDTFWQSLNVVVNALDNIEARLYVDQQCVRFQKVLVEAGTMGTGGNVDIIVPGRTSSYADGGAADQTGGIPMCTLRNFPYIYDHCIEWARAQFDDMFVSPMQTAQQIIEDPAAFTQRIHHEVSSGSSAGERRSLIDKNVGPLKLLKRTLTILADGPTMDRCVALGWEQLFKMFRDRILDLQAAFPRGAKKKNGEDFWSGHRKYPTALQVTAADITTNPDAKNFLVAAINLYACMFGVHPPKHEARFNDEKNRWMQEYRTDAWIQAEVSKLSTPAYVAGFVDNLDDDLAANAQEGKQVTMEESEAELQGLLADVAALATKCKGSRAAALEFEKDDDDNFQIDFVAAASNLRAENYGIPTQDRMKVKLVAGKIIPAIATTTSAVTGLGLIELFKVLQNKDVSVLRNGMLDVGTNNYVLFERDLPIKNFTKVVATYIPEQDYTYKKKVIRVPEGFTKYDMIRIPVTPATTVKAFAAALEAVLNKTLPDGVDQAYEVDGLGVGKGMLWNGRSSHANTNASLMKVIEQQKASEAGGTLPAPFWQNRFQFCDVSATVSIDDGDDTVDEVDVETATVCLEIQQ
The test can be described thus: Leishmania donovani Ubiquitin Activating Enzyme (LdE1). It is filed as functional. The following applies: 30 µM.

The target of test [3] is AMP-activated protein kinase, AMPK (Homo sapiens) (UniProt P54646+O43741+P54619+Q9UGJ0+Q9Y478+Q13131+Q9UGI9). Nature of the test: AMP-dependent Kinase enzyme assay. An in vitro enzyme assay that detects ADP turnover that is directly proportional to AMPK activity. This uses naive AMPK that is activated during the assay with MK-8722. Format: functional. The following applies: 30 µM.

In test [4] the target is Sialic acid-binding Ig-like lectin 9 (Homo sapiens) (UniProt Q9Y336). Nature of the test: Hs-Siglec9 ALPHAscreen SOP 20170721. The note with it: 10 µM. In general terms: Alpha assays give light when donor and acceptor beads are brought close together.
The test system of another test is Trypanosoma cruzi. The test can be described thus: Trypanosoma cruzi phosphomannomutase and mannose-1-phosphate guanylyltransferase assay. It is filed as functional. The following applies: 10 µM.
The target in test [5] is T2, Arginase-2, mitochondrial (Homo sapiens) (UniProt P78540).
T2 sequence (whole entry): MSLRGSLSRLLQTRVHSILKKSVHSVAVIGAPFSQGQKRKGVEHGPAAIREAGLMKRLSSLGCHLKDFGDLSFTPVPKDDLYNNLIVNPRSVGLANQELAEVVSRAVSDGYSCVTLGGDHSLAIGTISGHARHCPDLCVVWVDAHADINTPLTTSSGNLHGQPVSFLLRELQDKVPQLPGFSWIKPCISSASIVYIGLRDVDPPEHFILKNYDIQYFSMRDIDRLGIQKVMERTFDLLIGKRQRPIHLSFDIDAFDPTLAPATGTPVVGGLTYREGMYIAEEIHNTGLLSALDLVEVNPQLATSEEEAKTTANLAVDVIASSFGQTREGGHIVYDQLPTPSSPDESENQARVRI
Nature of the test: in vitro enzyme assay to detect the production of urea directly proportional to the activity of Arginase II. Note: in the data most compounds retested in dose-response had high values. The note with it: 33.3 µM. It is filed as functional.

Test [6] has as its target T3, Proteasome subunit beta (Trypanosoma cruzi) (UniProt O96673).
T3 sequence (whole entry): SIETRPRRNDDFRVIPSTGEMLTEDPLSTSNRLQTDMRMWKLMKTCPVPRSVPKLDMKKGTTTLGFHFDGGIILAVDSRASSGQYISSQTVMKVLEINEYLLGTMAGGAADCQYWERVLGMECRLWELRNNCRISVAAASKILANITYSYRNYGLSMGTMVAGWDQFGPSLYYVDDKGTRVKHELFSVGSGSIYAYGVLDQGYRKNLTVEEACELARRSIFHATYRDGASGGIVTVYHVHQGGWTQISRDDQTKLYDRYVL
Nature of the test: Trypanosoma cruzi proteasome chymotrypsin-like activity (TcProtChymo) assay. Note: in the data most compounds retested in dose-response had high values. The following applies: 9.37 µM. Format: functional.

The species named for the next test is Homo sapiens. The test can be described thus: To identify inhibition of the IFN signalling (Jak-Stat) pathway via expression of an eGFP reporter gene under the control of an IFN-stimulated response element (ISRE) containing MxA promoter. It is filed as functional. The following applies: 30 µM. (A reporter such as luciferase makes a cellular process visible.)

Test [7] deals with T4, Tyrosyl-tRNA synthetase, putative (Trypanosoma cruzi (strain CL Brener)) (UniProt Q4DSP6).
T4 sequence (whole entry): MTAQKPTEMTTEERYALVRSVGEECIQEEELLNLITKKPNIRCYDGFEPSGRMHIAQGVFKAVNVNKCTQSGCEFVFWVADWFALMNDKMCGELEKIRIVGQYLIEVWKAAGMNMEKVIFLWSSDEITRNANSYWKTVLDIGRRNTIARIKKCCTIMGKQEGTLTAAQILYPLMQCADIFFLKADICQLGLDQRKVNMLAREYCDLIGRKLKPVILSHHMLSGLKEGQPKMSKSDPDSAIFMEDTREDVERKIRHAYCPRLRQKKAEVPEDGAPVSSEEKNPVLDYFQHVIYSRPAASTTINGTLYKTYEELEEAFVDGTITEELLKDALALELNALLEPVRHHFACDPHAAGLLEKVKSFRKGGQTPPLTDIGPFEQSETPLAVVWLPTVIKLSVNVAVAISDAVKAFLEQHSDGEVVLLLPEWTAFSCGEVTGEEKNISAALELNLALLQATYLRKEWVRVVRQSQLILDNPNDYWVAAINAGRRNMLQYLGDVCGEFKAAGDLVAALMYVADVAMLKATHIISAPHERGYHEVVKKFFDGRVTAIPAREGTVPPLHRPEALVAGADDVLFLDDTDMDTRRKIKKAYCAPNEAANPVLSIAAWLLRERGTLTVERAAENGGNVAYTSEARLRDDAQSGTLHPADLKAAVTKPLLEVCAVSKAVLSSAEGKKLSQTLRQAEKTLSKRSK
The test can be described thus: Trypanosoma cruzi tyrosyl tRNA synthetase (TcYRS) _High Tyrosine SOP. Note: in the data most compounds retested in dose-response had high values. Format: functional. The following applies: 30 µM.

Test [8] has as its target T4, Tyrosyl-tRNA synthetase, putative (Trypanosoma cruzi (strain CL Brener)). The test can be described thus: Trypanosoma cruzi tyrosyl tRNA synthetase (TcYRS) SOP. It is filed as functional. The note with it: 30 µM.
Test [9] has as its target Chromo domain-containing protein 1 (Saccharomyces cerevisiae (strain ATCC 204508 / S288c) (Baker's yeast)) (UniProt P32657). Nature of the test: ScCHD-1 Enzyme Inhibition Assay. Note: in the data most compounds retested in dose-response had high values. It is filed as functional. The note with it: 30 µM.

The text below walks through data of ChEMBL document CHEMBL3988442, “University of Dundee, Small-Polar-MMV Screening Library” (2021).

For some of these results: Potency and affinity values are given separately.

Sequence of Chromo domain-containing protein 1 (Saccharomyces cerevisiae (strain ATCC 204508 / S288c) (Baker's yeast)) (P32657 whole entry, the tested form may be a part): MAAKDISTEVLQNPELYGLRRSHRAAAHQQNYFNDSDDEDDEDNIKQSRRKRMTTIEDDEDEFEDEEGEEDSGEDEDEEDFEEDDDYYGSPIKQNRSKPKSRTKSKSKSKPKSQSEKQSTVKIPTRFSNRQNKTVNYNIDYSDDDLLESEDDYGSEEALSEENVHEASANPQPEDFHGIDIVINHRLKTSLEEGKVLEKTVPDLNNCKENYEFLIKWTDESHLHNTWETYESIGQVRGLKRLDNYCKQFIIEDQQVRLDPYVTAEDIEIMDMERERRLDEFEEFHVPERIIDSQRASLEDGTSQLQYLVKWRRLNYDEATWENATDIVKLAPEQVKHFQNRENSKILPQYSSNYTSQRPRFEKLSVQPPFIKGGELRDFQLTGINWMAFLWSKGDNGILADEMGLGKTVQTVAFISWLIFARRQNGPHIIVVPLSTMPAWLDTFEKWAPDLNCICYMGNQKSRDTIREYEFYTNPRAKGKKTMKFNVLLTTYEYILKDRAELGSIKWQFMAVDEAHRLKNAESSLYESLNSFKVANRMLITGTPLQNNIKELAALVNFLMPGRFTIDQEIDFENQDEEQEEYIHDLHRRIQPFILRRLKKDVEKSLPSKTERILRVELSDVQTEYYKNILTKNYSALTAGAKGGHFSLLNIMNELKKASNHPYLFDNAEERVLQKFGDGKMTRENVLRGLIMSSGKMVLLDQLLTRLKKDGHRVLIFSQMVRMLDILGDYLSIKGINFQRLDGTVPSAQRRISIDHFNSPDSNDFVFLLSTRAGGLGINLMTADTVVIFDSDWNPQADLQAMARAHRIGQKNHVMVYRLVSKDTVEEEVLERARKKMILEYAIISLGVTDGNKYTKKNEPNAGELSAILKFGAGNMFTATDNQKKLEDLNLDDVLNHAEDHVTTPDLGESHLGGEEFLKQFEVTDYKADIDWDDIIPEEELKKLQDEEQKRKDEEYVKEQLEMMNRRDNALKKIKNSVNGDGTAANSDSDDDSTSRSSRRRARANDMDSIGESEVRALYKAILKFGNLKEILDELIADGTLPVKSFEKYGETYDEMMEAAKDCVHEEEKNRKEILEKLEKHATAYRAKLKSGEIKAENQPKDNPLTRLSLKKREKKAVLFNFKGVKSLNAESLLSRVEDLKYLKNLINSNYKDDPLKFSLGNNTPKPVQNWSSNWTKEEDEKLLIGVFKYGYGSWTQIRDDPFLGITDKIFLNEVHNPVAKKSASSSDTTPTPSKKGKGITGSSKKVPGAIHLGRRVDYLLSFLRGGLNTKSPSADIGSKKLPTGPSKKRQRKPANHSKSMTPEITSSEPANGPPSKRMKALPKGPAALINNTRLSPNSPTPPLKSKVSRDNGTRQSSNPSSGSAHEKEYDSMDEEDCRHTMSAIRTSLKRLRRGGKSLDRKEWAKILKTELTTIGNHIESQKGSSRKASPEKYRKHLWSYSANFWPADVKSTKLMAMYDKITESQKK
Sequence of Sialic acid-binding Ig-like lectin 9 (Homo sapiens) (Q9Y336 whole entry): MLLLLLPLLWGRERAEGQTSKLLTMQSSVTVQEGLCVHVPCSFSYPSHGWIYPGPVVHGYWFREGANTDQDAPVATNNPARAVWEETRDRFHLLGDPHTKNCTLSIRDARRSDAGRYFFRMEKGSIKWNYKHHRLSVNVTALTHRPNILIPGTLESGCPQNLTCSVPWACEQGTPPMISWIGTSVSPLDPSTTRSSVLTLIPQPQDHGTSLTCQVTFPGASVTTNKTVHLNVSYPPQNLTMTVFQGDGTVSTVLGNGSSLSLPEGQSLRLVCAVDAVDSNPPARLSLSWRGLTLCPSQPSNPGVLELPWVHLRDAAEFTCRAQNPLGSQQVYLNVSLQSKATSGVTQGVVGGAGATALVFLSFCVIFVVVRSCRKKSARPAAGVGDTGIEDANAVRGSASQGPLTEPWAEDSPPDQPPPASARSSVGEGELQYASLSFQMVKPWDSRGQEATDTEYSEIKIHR
Sequence of Protein translocase subunit SecA (Escherichia coli (strain K12)) (P10408 whole entry): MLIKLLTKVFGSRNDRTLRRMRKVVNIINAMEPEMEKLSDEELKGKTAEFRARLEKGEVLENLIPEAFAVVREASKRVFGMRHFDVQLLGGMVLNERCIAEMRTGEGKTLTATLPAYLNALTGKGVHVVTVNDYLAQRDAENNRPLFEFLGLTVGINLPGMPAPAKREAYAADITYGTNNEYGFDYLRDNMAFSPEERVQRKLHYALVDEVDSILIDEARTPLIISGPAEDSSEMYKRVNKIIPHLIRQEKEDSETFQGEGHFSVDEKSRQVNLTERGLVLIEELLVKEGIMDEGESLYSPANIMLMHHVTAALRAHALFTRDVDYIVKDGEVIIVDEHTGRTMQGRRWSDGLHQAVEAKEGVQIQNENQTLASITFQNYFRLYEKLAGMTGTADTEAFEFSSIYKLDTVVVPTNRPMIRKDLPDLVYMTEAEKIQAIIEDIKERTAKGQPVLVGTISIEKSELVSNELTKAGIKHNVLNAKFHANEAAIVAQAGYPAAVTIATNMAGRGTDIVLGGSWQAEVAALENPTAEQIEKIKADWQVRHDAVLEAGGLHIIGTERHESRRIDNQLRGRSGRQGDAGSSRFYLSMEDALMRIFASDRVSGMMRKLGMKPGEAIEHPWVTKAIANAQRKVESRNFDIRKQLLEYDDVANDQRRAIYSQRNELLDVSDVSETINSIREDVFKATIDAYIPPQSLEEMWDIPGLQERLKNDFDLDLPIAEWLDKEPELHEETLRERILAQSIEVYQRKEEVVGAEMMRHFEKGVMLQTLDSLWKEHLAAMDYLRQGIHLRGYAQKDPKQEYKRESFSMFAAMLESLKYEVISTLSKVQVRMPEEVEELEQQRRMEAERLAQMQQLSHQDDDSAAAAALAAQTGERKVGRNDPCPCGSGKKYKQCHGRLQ

Take `CN1CCCC(Cc2ccnc3ccncc23)CC1` (stereo unspecified): the Percent Effect in test [1] is -5.09%; in test [2], -1.35%; in [3] it was 2.02%; in test [4], 0.644%; in the test on Trypanosoma cruzi, -0.988%; in test [5] it was -2.09%. The Percent Effect in test [6] is -0.312%; in the test listed under Homo sapiens it was 3.76%; in [7] it was 2.15%; in test [8], -1.3%; in test [9], 4.65%.
On to `COC(=O)c1ccccc1NC(=O)c1nc2ccccc2n(C)c1=O`, for which the Percent Effect in [1] is -1.59%; in test [2] it was 10.4%; in test [3] it was 1.48%; in [4], -0.871%; in the test with Trypanosoma cruzi it was 5.82%; in [5], 1.94%. For the same molecule, the Percent Effect was 6.79% in test [6]; 17% in the test filed under Homo sapiens; 4.23% in test [7]; 16.7% in test [8]; -8.57% in [9].
For the molecule `O=C(CN1CCCC1Cn1cncn1)NCCc1c(F)cccc1F` (stereo unspecified), the Percent Effect in [1] was -9.37%; in test [2], 18.4%; in test [3], -9.7%; in test [4], 10.3%; in the test on Trypanosoma cruzi, 11.9%; in test [5] it was 0.719%. Further, the Percent Effect in [6] is 7.36%; in the test listed under Homo sapiens, -5.35%; in test [7] it was 5.42%; in test [8], 18.5%; in [9], -10.6%.
For `CC(NC(=O)NCCCOC1CCCCC1)c1nncn1C` (stereo unspecified), the Percent Effect in [1] was -0.354%; in test [2], 2.7%; in [3], -2.09%; in [4] it was 21.6%; with Trypanosoma cruzi, 4.18%; in test [5], -1.29%. Moreover, the Percent Effect in test [6] is 16.2%; in the test listed under Homo sapiens, 5.68%; in [7], 3.96%; in test [8], 25.6%; in [9], -7.07%.
In the case of `O=C(COCc1ccccc1Cl)N1CCCC(n2cccn2)C1` (stereo unspecified), the Percent Effect in test [1] is -4.85%; in [2] it was 18.2%; in test [3], 6.5%; in test [4], -7.66%; in the test with Trypanosoma cruzi, -1.08%; in [5], 4%. For the same molecule, the Percent Effect is 20.4% in test [6]; 20.2% in the test filed under Homo sapiens; 2.86% in [7]; 11.8% in test [8]; -9.25% in test [9].
As to `Nc1nccc(N2CCCC(CO)(CCOc3ccccc3)C2)n1` (stereo unspecified), the Percent Effect in [1] is -4.62%; in [2], 2.6%; in [3], -0.596%; in [4] it was 19%; in the test with Trypanosoma cruzi it was 8.75%; in test [5], -13.8%. For the same molecule, the Percent Effect in test [6] is 15.3%; in the test listed under Homo sapiens, 41.9%; in test [7], 7.53%; in test [8] it was 13.6%; in test [9], -3.14%.
With `CNc1cncc(C2CCCN2Cc2ccccc2OCC(=O)O)n1` (stereo unspecified), the Percent Effect in test [1] is -4.52%; in test [2], -52.7%; in test [3] it was 7.74%; in test [4], 0.809%; with Trypanosoma cruzi it was -3.75%; in [5], -2.55%. Also, the Percent Effect in test [6] stood at 9.52%; in the test filed under Homo sapiens, 5.72%; in test [7], 1.07%; in test [8], 3.9%; in test [9], 0.143%.
Take `COC(=O)c1sccc1S(=O)(=O)N1CCC(Oc2ncccc2Cl)CC1`: the Percent Effect in test [1] was -6.92%; in test [2], -8.22%; in test [3], 18.7%; in test [4], 1.08%; in the test with Trypanosoma cruzi it was 4.9%; in test [5] it was -0.455%. The Percent Effect was 3.02% in test [6]; 35.1% in the test filed under Homo sapiens; -19.4% in test [7]; -20% in [8]; -1.89% in test [9].
Turning to `COCc1nn(C(C)C)c2c1CCN(Cc1ccc(C)s1)C2`, the Percent Effect is -2.06% in test [1]; 2.74% in [2]; -1.91% in test [3]; -1.63% in test [4]; 0.198% in the test with Trypanosoma cruzi; 5.99% in test [5]. The Percent Effect in [6] is 7.62%; in the test listed under Homo sapiens, 1.17%; in [7] it was 2.08%; in test [8] it was 3.7%; in [9], -2.29%.
In the case of `Cc1csc(N2CCN(C(=O)Cc3ccc(C)s3)CC2)n1`, the Percent Effect in test [1] was -4.68%; in [2] it was 10.8%; in test [3] it was -9.36%; in test [4], 4.82%; in the test with Trypanosoma cruzi, -6.89%; in test [5], -5.61%. For the same molecule, the Percent Effect in test [6] is 25.2%; in the test listed under Homo sapiens it was 15.8%; in test [7], 12.3%; in test [8], 11.1%; in [9], 1.36%.
Turning to `CNS(=O)(=O)Cc1ccc(CNC(=O)c2cccc(C)n2)cc1`, the Percent Effect in [1] is -2.39%; in [2] it was 23.4%; in [3], 0.0556%; in test [4], 2.86%; in the test on Trypanosoma cruzi, 4.12%; in [5] it was -3.92%. In addition, the Percent Effect was 5.57% in test [6]; 15.5% in the test listed under Homo sapiens; 11.7% in test [7]; 21.9% in test [8]; -7.52% in [9].
